Data: PubChem BioAssay AID1721 (National Center for Advancing Translational Sciences (NCATS), 2009)
Out of some 290,000 compounds screened, about 1,100 (0.38%) were called active. This is one part of a sample in which actives are shown more often than they occur. A number with no mark means an inactive call. Calls follow the shape of the dose curve; as a rule, active = well fitted inhibition curve with a large enough effect; inconclusive = small, poorly fitted or top-dose-only effect, or another doubt; inactive = no such curve, though single readings can be large or run the other way.

Biological target: Pyruvate kinase (Leishmania mexicana) (UniProt Q27686)
Sequence (Q27686 whole entry, looked up): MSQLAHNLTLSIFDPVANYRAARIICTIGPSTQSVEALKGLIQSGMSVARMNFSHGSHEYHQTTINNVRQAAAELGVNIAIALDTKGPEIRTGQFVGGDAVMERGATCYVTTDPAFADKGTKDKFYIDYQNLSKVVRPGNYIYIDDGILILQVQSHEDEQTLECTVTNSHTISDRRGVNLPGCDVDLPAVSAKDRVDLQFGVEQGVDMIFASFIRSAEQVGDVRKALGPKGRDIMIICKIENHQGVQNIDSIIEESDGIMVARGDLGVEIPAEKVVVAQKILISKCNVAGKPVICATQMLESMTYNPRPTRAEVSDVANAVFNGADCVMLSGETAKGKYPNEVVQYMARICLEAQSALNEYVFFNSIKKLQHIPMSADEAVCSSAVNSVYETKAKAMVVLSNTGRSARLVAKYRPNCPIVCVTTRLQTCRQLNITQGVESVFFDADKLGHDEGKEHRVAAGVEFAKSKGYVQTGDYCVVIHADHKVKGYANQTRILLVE
Assay: qHTS Assay for Inhibitors of Leishmania Mexicana Pyruvate Kinase (LmPK)
Details: purified LmPK, Kinase-Glo ATP luminescence, 1 h; series mostly up to 57.5 µM; activity change, negative = inhibition: at the top concentration
From the text: NIH Chemical Genomics Center [NCGC] Malcolm Walkinshaw, Hugh Morgan, Linda Gilmore University of Edinburgh, UK MLPCN Grant: 1 R03 MH085697-01 NCGC Assay Overview: Pyruvate kinase (L. Mexicana) (LmPK) enzyme was supplied as a highly purified (>95% pure) sulphate-free preparation from University of Edinburgh, UK and assayed for its ability to generate ATP from ADP using phosphoenolpyruvate (PEP) as a substrate. ATP generation was detected in a coupled reaction by luciferase-mediated luminescence, an ATP-dependent process. […] The enzyme was assayed at an intermediate level of activity to screen for both inhibitors and activators.
NCGC Assay Protocol Summary: Three uL of enzyme mix (kept on ice) in assay buffer (50 mM Imidazole pH7.2, 50 mM KCl, 7 mM MgCl2, 0.01% Tween 20, 0.05% BSA) containing PEP (0.5 mM final concentration) and LmPK (0.1 nM final concentration) was dispensed into white solid bottom 1,536 well microtiter plates. 23 nL of compound were delivered by a pin tool and 1 uL of ADP mix in assay buffer (r.t; 0.1 mM final ADP concentration) was added. Plates were incubated at room temperature for 1 hour. Two uL of detection mix (Kinase-Glo, Promega; at 4 degree Celsius protected from light) was added and luminescence read by a ViewLux (Perkin Elmer) at 1 second exposure/plate. Data were normalized to the uninhibited and AC100 inhibition (no enzyme). To monitor activation, the first column contained a five-fold concentration of LmPK (0.5 nM).
% is scaled to controls: 0 for no effect and ±100 for the full control effect; potency is read from the fitted curve at half-maximal effect.

Question: How did the “activity change, negative = inhibition” value turn out when COc1nc(-c2ccc(Cl)cc2)ccc1-c1noc(-c2cccs2)n1 was run?
Answer: The value was 2.05%.

Question: Which “activity change, negative = inhibition” value does the source give for COc1ccc(C2=NOC3(CC(=O)N(c4ccc(C)cc4)C3=O)C2)cc1 (centres undefined) here?
Answer: The value was 1.45%.

Question: How did the “activity change, negative = inhibition” value turn out when COc1cnc(-c2ccccn2)nc1Oc1ccc(C(C)(C)C)cc1 was run?
Answer: The value was 1.88%.

Question: With COc1ccc2oc(-c3cccc(NC(=O)CSc4ccc(Cl)cc4)c3)nc2c1 as the compound, how does the “activity change, negative = inhibition” value read?
Answer: The value was 1.44%.

Question: S=c1[nH]nc(-c2cc(-c3ccsc3)n[nH]2)n1-c1ccccc1 was tested. Which Potency did it give?
Answer: Its Potency is 10 µM (active).

Question: How did the “activity change, negative = inhibition” value turn out when O=C(O)CCN=C1CCc2ccccc2N1 was run?
Answer: The value was -0.35%.

Question: O=S(=O)(c1ccc(F)cc1)N1CCN=C1SCc1cccc(F)c1 was tested. Which “activity change, negative = inhibition” value did it give?
Answer: The value was -5%.

Question: Which “activity change, negative = inhibition” value does the source give for CC1(C)Cc2c(sc(NC(=O)C(=O)N3CCOCC3)c2C#N)CO1 here?
Answer: Its value is -5.69%.

Question: How did the Potency turn out when CCCCCC(=O)NC(=S)NNC(=O)c1ccc([N+](=O)[O-])cc1 was run?
Answer: The Potency was 31.6 µM (active).

Question: How did the “activity change, negative = inhibition” value turn out when O=c1oc2ccccc2cc1-c1csc(Nc2ccc(O)cc2)n1 was run?
Answer: The value was -1.09%.

Question: Cc1cc2c(c(=O)n1Cc1ccccc1)C1O[C@](CCCCN3C(=O)c4ccccc4C3=O)(Cc3ccccc31)O2 was tested. Which activity change, negative = inhibition did it give?
Answer: Its activity change, negative = inhibition is -8.6% [at 11.5 µM].

Question: How did the Potency turn out when c1ccc(-c2noc(-c3cccs3)n2)nc1 was run?
Answer: Its Potency is 11.2 µM (active).

Question: For Cc1cccc(NC(=O)C2CCCN(C(=O)Nc3ccc(F)cc3)C2)c1C (centres undefined), which “activity change, negative = inhibition” value is on record?
Answer: Its value is 1.61%.

Question: COc1cc(C(=O)N/C(=C\c2cn(C)c3ccccc23)C(=O)N2CCOCC2)cc(OC)c1OC was tested. Which “activity change, negative = inhibition” value did it give?
Answer: Its value is -3.61%.

Question: Which “activity change, negative = inhibition” value does the source give for Cc1ccc(O)c(/C=N/NC(=O)COc2ccc3c(C)cc(=O)oc3c2)c1 here?
Answer: The value was 3.6%.

Question: With Cc1ccc(-c2nc3ccccc3[nH]2)cc1NC(=O)c1sc2ccccc2c1Cl as the compound, how does the “activity change, negative = inhibition” value read?
Answer: The value was 2.87%.

Question: For N/C(=N\OC(=O)Cc1ccc([N+](=O)[O-])cc1)c1ccccn1, which “activity change, negative = inhibition” value is on record?
Answer: The value was -2.74%.

Question: CC(=O)Nc1ccc(NC(=O)CN2C(=O)COc3ccc(S(=O)(=O)N4CCCCC4)cc32)cc1 was tested. Which “activity change, negative = inhibition” value did it give?
Answer: Its value is -9.76%.

Question: For C[C@H]1Cc2c(COc3ccccc3)nc3c(c2CO1)CN(C(=O)NCc1ccco1)CC3, which activity change, negative = inhibition is on record?
Answer: Its activity change, negative = inhibition is 4.14% [at 11.5 µM].

Question: How did the “activity change, negative = inhibition” value turn out when O=C(NCc1cccnc1)c1cccc(-c2cc3ccccc3oc2=O)c1 was run?
Answer: Its value is 4.26%.

Question: How did the “activity change, negative = inhibition” value turn out when CC(=O)Oc1cccc(C(=O)Nc2ccccc2NC(=O)c2cccc(OC(C)=O)c2)c1 was run?
Answer: The value was -0.0951%.

Question: With CCCS(=O)(=O)N1CCN=C1SCc1cccc(F)c1 as the compound, how does the “activity change, negative = inhibition” value read?
Answer: The value was -2.88%.

Question: With COc1ccccc1CN1CCNC(=O)C1CC(=O)N(C)CC1CCOCC1 (centres undefined) as the compound, how does the “activity change, negative = inhibition” value read?
Answer: The value was 7.5%.

Question: How did the “activity change, negative = inhibition” value turn out when CN(C)N1C(N)=C(C#N)C(c2ccc(Br)cc2)C2=C1CCCC2=O (centres undefined) was run?
Answer: The value was -1.06%.

Question: With COC(=O)C(C(=O)OC)C1c2ccccc2C=C(C2CC2)N1C(=O)OC (centres undefined) as the compound, how does the activity change, negative = inhibition read?
Answer: Its activity change, negative = inhibition is -6.03% [at 11.5 µM].

Question: Which activity change, negative = inhibition does the source give for COC(=O)C1=C(C(=O)OC)[C@@H]2N(C)c3ccccc3[C@@]23C[C@@H](C(=O)OC)N(S(=O)(=O)c2ccc(Br)cc2)C3=N1 here?
Answer: Its activity change, negative = inhibition is -0.27% [at 11.5 µM].

Question: For COc1ccc(-c2nc(-c3ccccc3)no2)c(OC)c1, which Potency is on record?
Answer: Its Potency is 14.1 µM (active).

Question: With OC(c1nc2ccccc2[nH]1)C(O)C(O)C(O)c1nc2ccccc2[nH]1 (centres undefined) as the compound, how does the “activity change, negative = inhibition” value read?
Answer: Its value is -3.27%.

Question: COc1ccccc1-n1c(-c2cc(-c3ccco3)[nH]n2)n[nH]c1=S was tested. Which Potency did it give?
Answer: The Potency was 3.55 µM (active).

Question: COc1cccc(NC(=O)[C@H](Cc2c[nH]c3ccccc23)NC(=O)[C@@H]2Cc3ccccc3CN2)c1 was tested. Which “activity change, negative = inhibition” value did it give?
Answer: The value was 6.25%.

Question: Which “activity change, negative = inhibition” value does the source give for COc1ccc(OCCC(=O)c2ccc(OC)cc2)cc1 here?
Answer: Its value is 1.36%.

Question: For O=C(Nc1cccc(S(=O)(=O)Nc2ccc(Cl)cc2)c1)c1ccc2c(c1)OCCO2, which “activity change, negative = inhibition” value is on record?
Answer: The value was 2.39%.

Question: O=C(Nc1ccc(Cl)cn1)c1ccc2c(c1)OCCO2 was tested. Which Potency did it give?
Answer: Its Potency is 28.2 µM (active).

Question: Which “activity change, negative = inhibition” value does the source give for COC(=O)c1ccc(C23CC4(C2)[C@H](CN(Cc2cccnc2)[C@@H]4c2ccccc2)C3c2ccc(Cl)nc2)cc1 (some centres undefined) here?
Answer: The value was 4.28%.
